From PubChem
The list is not random: actives were taken first. Their share in the collection is about 0.9%.
PPARg SRC-3 ag: promotes SRC-3 coactivator recruitment by human PPARgamma; activation, % at 8 µM; actives 0.26% (n = 200,000); biochemical PPARgamma/SRC-3 coactivator recruitment assay; P37231; in the data active = activation above about 23%;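 note: 0% = DMSO and 100% = reference agonist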
Target sequence (P37231 whole entry, looked up): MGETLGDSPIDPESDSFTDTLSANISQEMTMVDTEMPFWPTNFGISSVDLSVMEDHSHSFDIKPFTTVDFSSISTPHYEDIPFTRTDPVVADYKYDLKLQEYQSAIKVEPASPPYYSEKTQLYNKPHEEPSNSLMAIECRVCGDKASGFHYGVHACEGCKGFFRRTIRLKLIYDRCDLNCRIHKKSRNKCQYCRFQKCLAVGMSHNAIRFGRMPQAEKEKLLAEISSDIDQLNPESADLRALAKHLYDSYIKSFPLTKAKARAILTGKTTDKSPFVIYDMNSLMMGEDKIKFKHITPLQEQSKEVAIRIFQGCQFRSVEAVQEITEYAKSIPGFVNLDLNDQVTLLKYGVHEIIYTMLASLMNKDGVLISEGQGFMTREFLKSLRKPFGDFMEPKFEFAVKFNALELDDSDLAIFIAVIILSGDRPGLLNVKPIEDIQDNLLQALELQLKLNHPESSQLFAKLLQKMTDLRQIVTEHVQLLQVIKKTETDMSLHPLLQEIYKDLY
SRC3 TRFRET art: counter-screen for PPARgamma SRC-3 recruitment agonists: TR-FRET artefact; actives 0.39% (n = 99,000); PPARgamma/SRC-3 format; active compounds read high; TR-FRET ratio at 8 µM
SRC1 TRFRET art: TR-FRET artefact, counter-screen to PPARgamma/SRC-1 agonist assay | TR-FRET detection artefact counter-screen, emission ratio; active compounds read high | TR-FRET ratio at 8 µM | actives 0.34% (n = 99,000) | AID 1051; in the data active = TR-FRET ratio above about 2300
SRC2 TRFRET art: counter-screen for PPARgamma SRC-2 recruitment agonists: TR-FRET artefact | actives 0.4% (n = 200,000) | TR-FRET ratio at 8 µM | active compounds read high | AID 1049
PPARg SRC2 recr: promotes SRC-2 coactivator recruitment by human PPARgamma; P37231; PPARgamma LBD-SRC-2 recruitment, biochemical; activation, % at 8 µM; actives 0.34% (n = 200,000); AID 1032; in the data active = activation above about 22%;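 note: 0% = vehicle and 100% = reference agonist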
PPARg SRC-1 ag: promotes SRC-1 coactivator recruitment by human PPARgamma; P37231; PPARgamma-SRC-1 coactivator recruitment biochemical assay; activation, % at 8 µM; actives 0.41% (n = 200,000); in the data active = activation above about 19%;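 note: 0% = DMSO and 100% = reference agonist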
* = called active by the depositor; . = no result given. Cut-off read from the data, not from the text of the source, unless noted: active = TR-FRET ratio above about 2000; inactive = the rest.

SMILES	PPARg SRC-3 ag	SRC3 TRFRET art	SRC1 TRFRET art	SRC2 TRFRET art	PPARg SRC2 recr	PPARg SRC-1 ag
CCOc1cccc2cc(C(=O)Nc3cc(C)on3)c(=O)oc12	3.1	.	.	1720	6.4	37.8*
COC(=O)Cn1c(=NC(=O)c2cc(-c3cccs3)nc3ccccc23)sc2cc(S(N)(=O)=O)ccc21	2.5	1741	1658	1499	4.9	3.9
CCOC(=O)c1sc2nc(CSc3ccccc3)nc(NCCN(C)C)c2c1C	3.1	1627	1777	1581	3.0	4.0
Cc1nn(-c2ccc(Cl)cc2)c2sc(C(=O)c3c(N)n(C)c(=O)n(C)c3=O)cc12	-9.7	.	.	1492	-3.1	25.1*
COc1ccc(CC(=O)NCc2nnc(SCC(=O)Nc3ccccc3)n2C)cc1	1.1	1639	1814	1582	8.1	7.2
S=c1[nH]nc(-c2ccc(Cl)cc2)n1-c1ccc2c(c1)OCCO2	12.7	1832	2170	1817	21.3	16.9
NC(=O)CSc1nc2scc(-c3ccco3)c2c(=O)n1-c1ccccc1	4.5	.	.	1825	15.5	14.6
N#CC1=C(N)N(c2ccc(Oc3ccccc3)cc2)C(=O)C1	5.7	.	.	1594	7.7	3.5
COc1ccc(-c2cc(=O)c3c(OC)c(OC)c(OC)c(OC)c3o2)cc1OC	8.6	1488	2007	1392	-2.6	5.1
Cc1cc(C)c2nc(SCC(=O)Nc3ccc(S(=O)(=O)N4CCCC4)cc3)c(C)cc2c1	7.5	.	.	1973*	2.0	8.7
COc1cc(OC)c(-c2c3cc(O)c(=O)cc-3oc3cc(O)c(O)cc23)cc1OC	3.3	1808	2053	1611	8.0	0.7
S=C1NC[C@H](CC2CCCCC2)N1CC1CCCCC1	-1.7	1641	1760	1537	-7.8	4.8
CCOC(=O)c1c(NC(=O)CSc2c[nH]c3ccccc23)sc2c1CCCC2	1.4	4458*	1766	1640	-13.8	-4.8
O=C(CSc1nc2ccccc2c(=O)n1-c1ccc(F)cc1)Nc1cc(S(=O)(=O)N2CCOCC2)ccc1Cl	4.4	2000	2193	2011*	4.0	-0.8
Cc1ccccc1CCN(C(=O)Cn1nnc2ccccc21)C(C(=O)NCC1CCCO1)c1nc2ccccc2n1C (stereo unspecified)	5.9	1568	1825	1551	3.8	10.1
CC(C)CCN1CCN(Cc2ccc(Oc3ncccn3)cc2)CC1CCO (stereo unspecified)	-3.5	1525	1614	1741	2.7	-0.7
CCc1cccc(NC(=O)C2CCCN(S(=O)(=O)c3c(C)[nH]c(=O)[nH]c3=O)C2)c1 (stereo unspecified)	9.5	.	.	1727	7.7	10.2
CCOC(=O)Nc1cccc(NC(=O)c2ccccc2F)c1	3.3	1632	2378*	1470	8.9	8.6
O=C(Nc1nc(-c2cccs2)cs1)c1ccc(S(=O)(=O)N2CCCC2)cc1	4.2	.	.	2064*	-0.1	-5.1
COc1ccc(C2CC(c3ccccc3)=NN2C(=O)COC(=O)c2cccc(S(=O)(=O)N(C)C)c2)cc1 (stereo unspecified)	8.5	2064*	2411*	2075*	5.2	5.9
C/C(=N\Nc1nc2ccccc2[nH]1)c1ccc(C)o1	7.6	2059*	2081	1556	11.9	9.7
CC(C)C(C)(C#N)NC(=O)CSc1nc2scc(-c3ccc(F)cc3)c2c(=O)n1Cc1ccccc1 (stereo unspecified)	5.8	2793*	2769*	2522*	-5.2	0.7
CCN1/C(=C/c2ccc3cc(C)ccc3[n+]2C)Sc2ccc3sccc3c21	45.8*	2512*	3458*	2435*	52.5*	95.7*
Fc1ccc2nc(Nc3nc4cc5c(cc4s3)OCCO5)sc2c1	3.7	2582*	2154	2038*	2.7	8.0
CCc1ccc(NC(=O)CSc2nc3ccccc3c(=O)n2CCCN2CCC(C)CC2)cc1	5.3	1628	1894	1403	0.5	0.2
SMILES	PPARg SRC-3 ag	SRC3 TRFRET art	SRC1 TRFRET art	SRC2 TRFRET art	PPARg SRC2 recr	PPARg SRC-1 ag
CCCCN(CC)CCCNC(=O)C1CCN(c2ncnc3c2sc2cccc(F)c23)CC1	-2.8	1560	1678	1749	4.9	2.5
Cc1[nH]c2ccccc2c1CN1CCC(Cc2ccccc2)CC1	5.8	1464	1708	1630	5.1	5.2
CCOc1ccccc1Nc1nnc(SCC(=O)Nc2nc(-c3ccc(OC)cc3)cs2)s1	6.5	1775	2149	2038*	6.6	5.6
CC1CC(C)(C)NC(=S)N1CCCC(=O)Nc1ccccc1F (stereo unspecified)	-3.2	1389	1735	1448	-0.3	2.6
COc1ccc(C2CC(c3ccccc3)=NN2C(=O)COC(=O)c2cc(S(=O)(=O)N3CCOCC3)ccc2F)cc1 (stereo unspecified)	3.6	2106*	2247	2124*	5.4	15.7
CCN(CC)c1ccc(C=Nc2ccc(C)cc2)c(O)c1	5.3	.	.	1701	11.1	4.4
O=C(CSc1nc2cc(Cl)ccc2c(=O)n1Cc1ccco1)Nc1ccc(S(=O)(=O)N2CCOCC2)cc1	5.5	2505*	2098	2029*	-2.9	5.8
CCOc1ccccc1-c1nc(-c2ccc(NC(=O)Cc3ccccc3OC)cc2)no1	2.7	.	.	2140*	2.0	0.9
O=C(CSc1c2c(nc3ccc(Cl)cc13)CCCC2)NCCCN1CCOCC1	13.9	2256*	2131	1820	20.2	18.9
C=CCN(CC=C)C(=O)c1ccc(OC2CCN(S(=O)(=O)N(C)C)CC2)cc1	-3.9	1419	1685	1531	-6.8	-4.0
COc1ccccc1OCC(=O)Nc1nc(-c2ccc(S(=O)(=O)N3CCOCC3)cc2)cs1	-9.8	.	.	2294*	1.2	-1.9
CCOC(=O)c1c(NC(=O)CSc2c[nH]c3ccccc23)sc2c1CCC2	0.6	4916*	1826	1481	-0.6	4.7
CCOc1cccc2cc(C(=O)Nc3ccccc3-c3ccccc3)c(=O)oc12	0.6	1345	1745	1460	-9.0	-4.1
CCN(C(=O)c1ccco1)c1nc(CC(=O)Nc2ccc(Cl)cc2)cs1	3.6	.	.	1541	-6.4	-2.0
CCCCNC(=O)[C@H](CSCc1ccccc1)N1Cc2ccccc2C1=O	1.8	1809	1594	1374	-14.3	3.9
Fc1ccc(-c2n[nH]c(=S)n2-c2ccc3c(c2)OCCO3)cc1	19.9	2239*	2494*	1992*	18.8	18.8
Nc1cc(=O)[nH]c(SCC(=O)Nc2cc(S(=O)(=O)N3CCOCC3)ccc2Cl)n1	-1.7	1565	1910	1697	-0.1	3.4
CCOc1ccccc1NC(=S)N1CCN(c2nc(-c3ccc(F)cc3)cs2)CC1	13.6	2234*	2465*	2063*	10.8	5.5
CCOC(=O)c1ccc(NC(=O)CCc2nc(-c3ccc(C)cc3)no2)cc1	7.6	.	.	2077*	34.8*	-1.6
CCN(CC)C(=O)c1cn(-c2ccccc2)nc1-c1ccc2c(c1)OCCO2	6.2	1746	1844	1980*	5.3	9.2
CN=C1CC(SC)=C1c1ccc(C)cc1	-1.6	.	.	1559	23.6*	10.1
O=C(OCc1ccc(Cl)cc1Cl)c1ccncc1	-2.1	.	.	1636	1.5	3.7
Cc1ccc(C)c(NC(=O)COC(=O)CCC(=O)c2cccs2)c1	0.0	1399	1920	1741	-5.2	-7.1
CCc1c(C)nc2c(Br)cccc2c1SCCC#N	11.6	2026	2367*	1953	19.4	11.2
